Most compounds without a hit are left out; they make up all but 17% or so of the library.
DT40 TDP1 no CPT – qHTS for Inhibitors of human tyrosyl-DNA phosphodiesterase 1 (TDP1): qHTS in cells in absence of CPT. hit rate 15% among 420,000. DT40 Tdp1-/- hTDP1 cells, no CPT, ATP luminescence, 48 h. Potency, µM (highest dose often 46.2 µM), without a hit: top-dose activity change, negative = growth inhibition, actives largely listed as inhibitors; note: % is set by controls: 0 for no effect and ±100 for the full control effect; nearly all actives have a fitted effect of over 55% in size
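Cells were dispensed at 400 per well, compounds added by pin tool, plates incubated ≥48 hr at 37 °C, then CellTiter-Glo added for 30 min at room temperature before luminescence reading. Line: DT40 Tdp1-/- complemented with hTDP1; camptothecin omitted.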
TDP1 cell CPT – growth inhibition of DT40 Tdp1-/-;hTDP1 cells with camptothecin (screen for TDP1 inhibitors). chicken DT40 Tdp1-/-;hTDP1 cells + 20 nM CPT, ATP luminescence, 48 h. Potency, µM (titrated, usually from 46.2 µM), for inactives: at the highest dose activity change, negative = growth inhibition, actives largely listed as inhibitors. hit rate 12% among 420,000; note: % is set by controls: 0 for no effect and ±100 for the full control effect; nearly all actives have a fitted effect of over 55% in size
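Chicken DT40 Tdp1-/- cells stably complemented with human TDP1 were seeded at 400 cells/well in medium containing 20 nM camptothecin, exposed to pin-transferred compounds, and grown at 37 °C for at least 48 hr. Viability was read as ATP luminescence.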
TDP1 inh – blocks human tyrosyl-DNA phosphodiesterase 1. recombinant TDP1, AlphaScreen DNA substrate cleavage. Potency, µM (top dose mostly 130 µM), without a hit: at the highest dose activity change, negative = inhibition, hits mostly inhibitors. hit rate 0.28% among 350,000. AID 485290; note: % is set by controls: 0 for no effect and ±100 for the full control effect; nearly all actives have a fitted effect of over 40% in size
Target sequence (Q9NUW8 whole entry, looked up): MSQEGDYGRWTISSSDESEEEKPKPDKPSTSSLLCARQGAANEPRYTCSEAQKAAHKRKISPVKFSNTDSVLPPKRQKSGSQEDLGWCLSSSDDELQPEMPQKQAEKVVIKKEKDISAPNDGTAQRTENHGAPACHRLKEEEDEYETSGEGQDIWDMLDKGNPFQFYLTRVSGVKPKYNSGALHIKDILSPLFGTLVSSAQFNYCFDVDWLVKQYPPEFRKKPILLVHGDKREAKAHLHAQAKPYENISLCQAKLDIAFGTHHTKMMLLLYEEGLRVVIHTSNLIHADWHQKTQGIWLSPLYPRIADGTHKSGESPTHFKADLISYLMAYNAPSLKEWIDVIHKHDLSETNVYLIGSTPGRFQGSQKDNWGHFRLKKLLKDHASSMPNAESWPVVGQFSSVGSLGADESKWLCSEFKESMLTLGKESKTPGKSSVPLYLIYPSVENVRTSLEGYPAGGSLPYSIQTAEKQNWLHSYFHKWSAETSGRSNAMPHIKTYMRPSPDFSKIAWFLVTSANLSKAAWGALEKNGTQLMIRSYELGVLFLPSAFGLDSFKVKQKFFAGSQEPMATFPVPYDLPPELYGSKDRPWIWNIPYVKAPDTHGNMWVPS
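E. coli-derived human Tdp1, 1 nM final. Cpd preinc 15 min RT; substrate 15 nM final, 5 min RT; AS bead mix 10 ug/ml final, 10 min RT. Signal loss = tyrosine-FITC cleavage. No-enzyme wells = max signal.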
ClpP mod – qHTS Assay for Activators of ClpP; purified B. subtilis ClpP, FRET peptide cleavage, 20 min; AID 651965, 2013; ATP-dependent Clp protease proteolytic subunit (Bacillus subtilis (strain 168)), P80244; Potency, µM (titrated, usually from 57.5 µM), for inactives: top-dose activity change, negative = active; hit rate 1.9% among 340,000; active = well fitted falling curve with a large enough effect; inconclusive = small, poorly fitted or top-dose-only effect; inactive = no such curve, though single readings can be large or run the other way; note: the source files actives as falling curves though it sought activators and does not explain the sign; nearly all actives have a fitted effect of over 65% in size
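FRET quenching reversal measured ClpP activation: 10 microg/mL B. subtilis ClpP at pH 8 with the FRET-FV decapeptide, read at 430 nm after 320 nm excitation. The 20-min minus 0-min signal was scaled between DMSO/no-enzyme wells and ADEP (5.8 microM final).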
An asterisk follows results filed as active; [ ] = remark or other dose. Unless noted, calls come from the whole dose curve; as a rule, active = well fitted curve in the direction sought with a large enough effect; inconclusive = small, poorly fitted or top-dose-only effect, or another doubt; inactive = no such curve, though single readings can be large; an effect the other way counts as inactive or inconclusive. Potency is the fitted concentration of half-maximal effect.

COc1cccc(Cn2c(=O)c(-c3cn(C)c4ccccc34)nc3cnc(N4CCNCC4)nc32)c1 was read as DT40 TDP1 no CPT 20.6µM* and TDP1 cell CPT 7.31µM*.
Screening CCN(CC)CCNC(=O)Cn1c(-c2ccccn2)nc2ccccc21 returned DT40 TDP1 no CPT -3.5%, TDP1 cell CPT -15.6%, TDP1 inh 7.0% and ClpP mod 14.1µM*.
Screening O=C1OC[C@H]2CCCN2C(=O)[C@@H](CC(=O)N(CCO)Cc2ccccc2)C/C=C\C[C@@H]1Cc1ccc(F)cc1 returned DT40 TDP1 no CPT 18.4µM*, TDP1 cell CPT 7.31µM*, TDP1 inh 0.0% and ClpP mod -0.1%.
CCOC(=O)C1(Cc2ccccc2)CCCN(C(=O)COc2ccccc2OC)C1 (stereo not given) was read as DT40 TDP1 no CPT 13µM*, TDP1 cell CPT 23.1µM* and ClpP mod 1.3%.
Screening OCC1(CCOc2ccccc2)CCN(CC2=Cc3cc(Cl)ccc3OC2)CC1 returned DT40 TDP1 no CPT 20.6µM*, TDP1 cell CPT 18.4µM* and TDP1 inh 7.7%.
For CCCCCCCCCCCCC/C=C/[C@@H](O)[C@H](CO)NC(C)=O the results were DT40 TDP1 no CPT inconclusive, TDP1 cell CPT -14.7%[4.12 µM] and TDP1 inh 4.9%.
Screening CC1(C)CC(=O)C2=C(C1)c1c(ccc3ccccc13)NC2c1ccc(Br)o1 (stereo not given) returned DT40 TDP1 no CPT 20.6µM*, TDP1 cell CPT inconclusive, TDP1 inh 2.0% and ClpP mod 12.6µM*.
O=S(=O)(NCc1cccs1)c1ccc(Br)cc1 was read as DT40 TDP1 no CPT 1.0%, TDP1 cell CPT -4.4%, TDP1 inh 1.7% and ClpP mod -0.2%.
Screening COc1cc(OC)cc(-c2nc(-c3ccc4c(c3)[nH]c(=O)n4C)no2)c1 returned DT40 TDP1 no CPT 12.8%, TDP1 cell CPT -7.8%, TDP1 inh 2.2% and ClpP mod 0.2%.
For Cc1cc(C)c2c(N)c(C(=O)N3CCc4ccccc4C3)sc2n1 the results were DT40 TDP1 no CPT 29.1µM*, TDP1 cell CPT inconclusive, TDP1 inh -6.0% and ClpP mod -25.4%.
Cc1ccccc1NC(=S)NCc1cccn1C was read as DT40 TDP1 no CPT -0.7%, TDP1 cell CPT 2.6%, TDP1 inh 8.0% and ClpP mod 0.5%.
For O=C(Cn1ncc2c3ccccc3n(Cc3ccc(Cl)cc3)c2c1=O)NC1CCCCCC1 the results were DT40 TDP1 no CPT -19.6%, TDP1 cell CPT 3.0%, TDP1 inh 2.5% and ClpP mod -5.9%.
Screening Cc1cccc(N=C2NC(=O)/C(=C/c3cccn3C)S2)c1C returned DT40 TDP1 no CPT 8.2µM* and TDP1 cell CPT inconclusive.
Screening CCOC(=O)[C@]12CCC=C1N(CCC1=CCCCC1)C(=O)[C@H](CC(=O)N1CCN(C(=O)C3CC3)CC1)C2 returned DT40 TDP1 no CPT -19.5%, TDP1 cell CPT -29.5% and ClpP mod -1.2%.
For CCC(=O)c1ccc(OCC(O)CNC2CCCC2)cc1 (stereo not given) the results were DT40 TDP1 no CPT 20.2%, TDP1 cell CPT -3.7% and ClpP mod 0.0%.
CC(NC(=O)c1ccc2c(c1)sc1nc(-c3ccccc3)cn12)C12CC3CC(CC(C3)C1)C2 (stereo not given) was read as DT40 TDP1 no CPT -17.2%, TDP1 cell CPT -17.3%, TDP1 inh 6.5% and ClpP mod inconclusive.
`Cc1ccc(NC(=O)CN2C(=O)CC(c3ccc(C)c(C)c3)=Nc3ccccc32)cc1` gave DT40 TDP1 no CPT 18.4µM*, TDP1 cell CPT 20.6µM*, TDP1 inh 9.7% and ClpP mod -1.4%.
Cc1cc(N2CCOCC2)nc(SCC(=O)c2ccc(Cl)cc2)n1 was read as DT40 TDP1 no CPT inconclusive, TDP1 cell CPT 16.4µM*, TDP1 inh 5.2% and ClpP mod -1.6%.
`CCCc1nnc(NC(=S)Nc2ccccc2)s1` gave DT40 TDP1 no CPT 3.26µM*, TDP1 cell CPT 4.61µM*, TDP1 inh 5.3% and ClpP mod -0.5%.
Screening CCCS(=O)(=O)c1nc(S(=O)(=O)c2ccc(C)cc2)c(NCc2ccccc2Cl)s1 returned DT40 TDP1 no CPT -28.2%, TDP1 cell CPT -29.9%, TDP1 inh 5.1% and ClpP mod -5.0%.

From PubChem
